Assay outcomes (PubChem)
mTORC1 inh: Acumen qHTS Assay for Inhibitors of the mTORC1 Signaling Pathway in MEF (Tsc2-/-, p53-/-) Cells: Sytravon. Tsc2-/- p53-/- MEF, phospho-rpS6 immunofluorescence/PI, 24 h. Potency, µM (series often up to 38.3 µM), most hits filed as inhibitors. 44,000 compounds, 0.78% hits; note: nearly all actives have a fitted effect of over 50% in size
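Compounds act on Tsc2-/-, p53-/- fibroblasts carrying an empty vector for 24 h before fixation and dual staining for phospho-S6 and DNA (propidium iodide). Values are percentages of cells above a rapamycin-defined pS6/PI threshold.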
p53null 39C tox: qHTS Screen for Compounds that Selectively Target Cancer Cells with p53 Mutations: Cytotoxicity of p53 Null Cells at the Nonpermissive Temperature | H1299 p53-null (neo) cells, 39C, ATPlite viability, 24 h | 55,000 compounds, 0.97% hits | Potency, µM (top dose mostly 46.1 µM), hits mostly cytotoxic; note: nearly all actives have a fitted effect of over 50% in size
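Luminescent ATP signal reported cell survival after H1299 lines (neo, p53 null; or p53 A138V) received up to 46 uM compound and 24 hr incubation at 39C.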
S16 viability: Cell viability qHTS assay in S16 Pmp22-F2sN cells | S16 Pmp22-F2sN Schwann cells viability, CellTiter-Glo, 24 h | Potency, µM (titrated, usually from 57.5 µM), actives largely listed as cytotoxic | 43,000 compounds, 0.48% hits | AID 1508642, 2021; note: nearly all actives have a fitted effect of over 65% in size
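Viability was measured by CellTiter-Glo luminescence (15 min, room temperature). This followed 24 h at 37 °C of compound exposure (23 nL pin transfer) in S16 Pmp22-F2sN Schwann cells, 500-1,000 per well.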
p53null 32C tox: qHTS Screen for Compounds that Selectively Target Cancer Cells with p53 Mutations: Cytotoxicity of p53 Null Cells at the Permissive Temperature; Potency, µM (titrated, usually from 46.1 µM), hits mostly cytotoxic; H1299-neo p53 null cells, ATP luminescence, 24 h, 32C; 55,000 compounds, 0.62% hits; note: nearly all actives have a fitted effect of over 55% in size
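ATP-content luminescence in p53-null H1299-neo cells after 24 h compound exposure (up to 46 uM) at 32C permissive temperature; 0% and 100% killing set by DMSO and 100 uM tamoxifen; Hill-equation AC50.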
PMP22 txn: Cell-based coincidence reporter assay to measure PMP22 gene transcription in S16 Pmp22-F2sN cells - Primary screen | S16 Pmp22-F2sN Schwann cells (luciferase reporters placed in the Pmp22 gene), FLuc/NLuc coincidence luminescence, 24 h | AID 1508649, 2021 | Potency, µM (doses to about 57.5 µM), usual class: inhibitors | 43,000 compounds, 2% hits; active = clear falling dose curves in both reporters; inconclusive = both reporters move, but less clearly or upward; inactive = either reporter flat; the % is the NLuc reporter signal
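Rat S16 Pmp22-F2sN cells, 500-1,000/well in phenol red-free DMEM + 10% FBS, compound-treated 24 h (37C, 5% CO2). Luminescence: FLuc read, Stop&Glo added, NLuc read.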
SKOV3 invasion: Primary qHTS assay for Inhibitors of ovarian cancer metastasis using an organotypic tumor microenvironment (TME) model; SKOV3ip1-GFP adhesion/invasion on 3D omental model, fluorescence; Potency, µM (series often up to 45.8 µM), usual class: inhibitors; 46,000 compounds, 0.1% hits; note: nearly all actives have a fitted effect of over 65% in size
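A 3D layer of primary human omental fibroblasts, mesothelial cells, fibronectin and collagen I, grown 48 hr, received SKOV3ip1-GFP cells in serum-free medium plus compounds at 0.36-46 umol/L. After 2 hr RT and 16 hr 37 C, fixed adherent GFP cells were counted; normalized to DMSO and tomatine.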
NLuc saturating: Biochemical NLuc saturation counterscreen for small molecule modulators of PMP22 gene expression - Nano-Glo assay; shares compounds with PMP22 txn; Secreted NLuc enzyme (filtered S16 cell medium), Nano-Glo luminescence; Potency, µM (highest dose often 57.5 µM), usual class: inhibitors; 690 compounds, 4% hits
NLuc Km ctr: Biochemical coelenterazine-based NLuc counterscreen for small molecule modulators of PMP22 gene expression - Km assay; secreted NLuc enzyme, coelenterazine luminescence, Km conditions; 690 compounds, 5% hits; Potency, µM (titrated, usually from 57.5 µM), hits mostly inhibitors; shares compounds with PMP22 txn
FLuc counter: Biochemical FLuc counterscreen for small molecule modulators of PMP22 gene expression; shares compounds with PMP22 txn; purified P. pyralis FLuc, luminescence, 10 min; Potency, µM (highest dose often 57.5 µM), most hits filed as inhibitors; 690 tested, under 10 active; AID 1508640, 2021
Target sequence (P08659 whole entry, looked up): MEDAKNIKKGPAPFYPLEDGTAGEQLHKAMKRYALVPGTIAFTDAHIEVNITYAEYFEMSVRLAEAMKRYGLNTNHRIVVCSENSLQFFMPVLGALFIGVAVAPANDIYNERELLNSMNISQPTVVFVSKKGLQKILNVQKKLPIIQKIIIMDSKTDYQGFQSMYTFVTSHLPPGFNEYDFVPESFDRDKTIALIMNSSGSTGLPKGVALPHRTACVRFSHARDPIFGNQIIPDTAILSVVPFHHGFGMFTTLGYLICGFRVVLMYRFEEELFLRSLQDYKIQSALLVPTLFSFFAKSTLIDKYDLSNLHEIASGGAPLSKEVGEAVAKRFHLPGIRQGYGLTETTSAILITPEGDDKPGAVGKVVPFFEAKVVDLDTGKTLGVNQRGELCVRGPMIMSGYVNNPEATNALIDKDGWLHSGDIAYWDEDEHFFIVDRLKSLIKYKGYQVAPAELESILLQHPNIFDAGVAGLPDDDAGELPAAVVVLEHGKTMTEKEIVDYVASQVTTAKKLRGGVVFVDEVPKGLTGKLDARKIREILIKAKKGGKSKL
S16 viab conf: Cell viability qHTS assay in S16 Pmp22-F2sN cells - Confirmatory screen; 690 compounds, 7% hits; shares compounds with PMP22 txn; S16 Schwann cells viability, CellTiter-Glo ATP luminescence, 24 h; Potency, µM (highest dose often 57.5 µM), actives largely listed as cytotoxic
PMP22 txn cnf: Cell-based coincidence reporter assay to measure PMP22 gene transcription in S16 Pmp22-F2sN cells - Confirmatory screen; S16 Schwann cells Pmp22-F2sN, dual luciferase, 24 h; shares compounds with PMP22 txn; Potency, µM (series often up to 57.5 µM), actives largely listed as inhibitors; AID 1508646, 2021; 690 compounds, 22% hits; active = clear falling dose curves in both reporters; inconclusive = both reporters move, but less clearly or upward; inactive = either reporter flat; the % is the FLuc reporter signal
PMP22 prot conf: Cell-based HiBiT reporter assay to measure PMP22 protein expression in S16 Pmp22-HiBiT cells - Confirmatory screen; shares compounds with PMP22 txn; S16 Schwann cells Pmp22-HiBiT, luminescence, 48 h; Potency, µM (highest dose often 27.9 µM), actives largely listed as inhibitors; 95 tested, under 10 active; AID 1508647, 2021
Of the large screens only hits and unclear results are named; the others gave an inactive call (follow-up assays come after a bar, where shown). Most compounds without a hit are left out; they make up all but 3.1% or so of the library. Unless noted, calls come from the whole dose curve; as a rule, active = well fitted curve in the direction sought with a large enough effect; inconclusive = small, poorly fitted or top-dose-only effect, or another doubt; inactive = no such curve, though single readings can be large; an effect the other way counts as inactive or inconclusive.

COc1ccc(NC(=O)c2oc3ccccc3c2NC(=O)Cc2ccc(F)cc2)c(OC)c1	mTORC1 inh inconclusive, PMP22 txn 13µM | NLuc saturating inactive | NLuc Km ctr inactive | FLuc counter inactive | S16 viab conf inconclusive | PMP22 txn cnf inconclusive | PMP22 prot conf inactive
CCC1=Nc2cc(C(=O)NCc3ccccc3Cl)ccc2Sc2ccc(C)cc21	mTORC1 inh inconclusive, PMP22 txn 10µM | NLuc saturating inactive | NLuc Km ctr inactive | FLuc counter inactive | S16 viab conf inactive | PMP22 txn cnf inactive
CC(C)C[C@H](NC(=O)CNC(=O)c1cc(Cl)ccc1Cl)B1OC(=O)CC(CC(=O)O)(C(=O)O)O1 (stereo partly specified)	none (no result: mTORC1 inh, p53null 39C tox, S16 viability, p53null 32C tox, PMP22 txn)
CC(=O)c1ccc(NC(=O)COc2ccccc2-c2nc(C(C)C)no2)cc1	PMP22 txn 13µM | NLuc saturating inactive | NLuc Km ctr inactive | FLuc counter inactive | S16 viab conf inactive | PMP22 txn cnf inactive
CCOc1ccc(NC(=O)CSc2oc(-c3ccc(F)cc3)nc2S(=O)(=O)c2ccc(C)cc2)cc1	mTORC1 inh 2.9µM, PMP22 txn 12µM | NLuc saturating inactive | NLuc Km ctr inactive | FLuc counter inactive | S16 viab conf inconclusive | PMP22 txn cnf 15µM | PMP22 prot conf inactive
CC(C)NC(=O)Cn1c(=O)nc(-c2ccccc2F)c2cc(Cl)ccc21	none
CC(C)(C)[C@H](NC(=O)c1ccc(N)c(Cl)c1)C(=O)N1CCC[C@@H]1C(=O)N[C@H](C#N)CC(=O)O	none (no result: mTORC1 inh, p53null 39C tox, S16 viability, p53null 32C tox, PMP22 txn)
CC1=Nc2cc(C(=O)NCc3ccccc3Cl)ccc2Sc2c(C)ccc(C)c21	PMP22 txn 10µM | NLuc saturating inactive | NLuc Km ctr inactive | FLuc counter inactive | S16 viab conf inactive | PMP22 txn cnf inconclusive
O=C(Nc1cc2cc[nH]c2cn1)c1ccccc1	none (no result: mTORC1 inh, p53null 39C tox, S16 viability, p53null 32C tox, PMP22 txn)
